Assay results: PubChem BioAssay (NCI)
Compounds without any hit were thinned out: in the full panel of roughly 79,000, 15% have a hit. The source made the active and inactive calls. Rule as the data show it: active = growth inhibition above about 70%; inactive = the rest.

Assay: NCI Yeast Anticancer Drug Screen. Data for the rad50 strain (AID 155);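 also: 0% = growth of vehicle-only cultures of the same strain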
Conditions: S. cerevisiae rad50 strain growth inhibition; at 50.0 µM; active compounds read high
Method in brief: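 Vehicle-treated cultures provide the reference for the growth inhibition reported for compound-exposed, repair-deficient yeast.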

| Structure (SMILES) | growth inhibition |
| --- | --- |
| COc1cccc(OC(=O)Nc2ccccc2)c1 | 2.6% (inactive) |
| O=C1C(O)=C(Cl)C(=O)C(O)=C1Cl.[Zn+2] | -40.5% (inactive) |
| O=CNCC(O)c1ccc2c(c1)[nH]c1ccccc12 (centres undefined) | 30.6% (inactive) |
| C1CCCCCC2=C(CCCC1)CCCO2 | 7.4% (inactive) |
| CSC1=NC=C(C#N)C2=NC(c3ccc(Cl)cc3)NN12 (centres undefined) | 1.95% (inactive) |
| COc1cc(CCl)c(OC)cc1Cl | 8.6% (inactive) |
| CC(=O)CC(=O)Nc1ccc(C(=O)c2ccccc2)cc1 | 8.35% (inactive) |
| O=C(N/C(=C\c1ccccc1[N+](=O)[O-])c1nc2ccccc2[nH]1)c1ccccc1 | -3.4% (inactive) |
| ClCC#CCCl | 19.4% (inactive) |
| NS(=O)(=O)c1ccc(Nc2c3ccccc3nc3ncccc23)cc1 | -6.85% (inactive) |
| CCCCCNC(=O)CCC | 22.6% (inactive) |
| Cc1ccc(N=C2C(c3ccccc3)=C(SC3=C(c4ccccc4)C(=Nc4ccc(C)cc4)c4ccccc43)c3ccccc32)cc1 | 12.9% (inactive) |
| CS(=O)(=O)OCC(CCl)(CCl)CCl | -4.5% (inactive) |
| O=C(N=c1ccc2nc(=O)[nH]n(O)c-2c1)C(F)(F)F | -12.1% (inactive) |
| Cc1nc([N+](=O)[O-])cn1CC(=N)N | -23% (inactive) |
| NC1=C(Br)C(=O)c2[nH]c(=O)[nH]c(=O)c2C1=O | 18.8% (inactive) |
| CC1(C)C(=NN=C(N)N)C(C)(C)C1=NN=C(N)N | -3.35% (inactive) |
| CC1OC(C)(c2ccccc2)OC1C (centres undefined) | 18.1% (inactive) |
| COc1cccc(C(F)(F)F)c1 | -3.1% (inactive) |
